Measured values taken from PubChem BioAssay (NCI).
The panel holds about 83,000 compounds, 20% with a hit somewhere; the sample as a whole holds those more often.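 Step 1: grow cells in 96-well plates. Step 2: add test compound at a single concentration. Step 3: incubate 48 h. Step 4: record percent growth.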 Calls of active or inactive are those of the source. The calls were made as follows: active = growth percent below 10; inactive = the rest.

The compounds below were run on M14 melanoma (assay: NCI-60 one-dose screen, 48 h (100 = growth as untreated, 0 = no growth, -100 = all killed)). Settings: 10 µM unless noted.
For O=C1c2cccc3cccc(c23)C(=O)N1N1C(=O)c2cccc3c(N4CCOCC4)ccc(c23)C1=O, the growth was 90% (inactive).
CCO/C=N/C1=C(C#N)C(c2ccc(OC)cc2)c2sc3c(F)cccc3c2O1 (configuration not stated) was tested, and the growth was 22.6% (inactive).
With Cc1ccc(CNc2ccc(Cl)cc2NCc2ccc(C)c(O)c2)cc1O the growth was 25.3% (inactive).
In the case of O=C(c1ccc(-c2nc(CSc3nc4ccccc4s3)no2)cc1)N1CCSCC1, the growth is reported as 79.9% (inactive).
In the case of C/C(=C(/c1ccc(Cl)cc1)c1ccc(OCCN2CCCC2)cc1)c1ccc(Cl)cc1, the growth is reported as 75.8% (inactive).
CC[C@]12C=CCN3CC[C@@]4(c5cc(NC(=O)CCC(=O)OCc6cn(Cc7ccc(F)cc7)nn6)c(OC)cc5N(C)[C@H]4[C@@](O)(C(=O)OC)[C@@H]1OC(C)=O)[C@@H]32 was tested, and the growth was 103% (inactive).
For C=C(C)[C@@H]1CC[C@]2(C(=O)O)CC[C@]3(C)[C@H](CC[C@@H]4[C@@]5(C)C[C@@H](Cc6cn(CCO[C@@H]7O[C@H](COC(C)=O)[C@H](OC(C)=O)[C@H](OC(C)=O)[C@H]7OC(C)=O)nn6)[C@H](O)C(C)(C)[C@@H]5CC[C@]43C)[C@@H]12, the growth was 81.2% (inactive).
C=CCn1c(SCC(=O)Nc2ccc(C(=O)/C=C/c3ccc(Cl)cc3)cc2)nnc1-c1cc(-c2ccc(S(N)(=O)=O)cc2)nc2ccccc12 was tested, and the growth was 92.2% (inactive).
CCOC(=O)C1=NN(c2ccccc2)C(=O)/C1=C\N1C(=O)CC(=O)NC1=S was tested, and the growth was 93.7% (inactive).
In the case of CC12CCC3c4ccccc4CCC3(CO1)C2 (configuration not stated), the growth is reported as 128% (inactive).
With O=C1CC(N2C(=O)/C(=C/C(Cl)=C\c3ccc([N+](=O)[O-])cc3)SC2=S)C(=O)N1c1ccc(Cl)cc1 (configuration not stated) the growth was 23.9% (inactive).
CC1(C)c2[nH]c3ccccc3c2C[C@]2(C)[C@H]3CC=C4[C@@H]5C[C@@](C)(C(N)=O)CC[C@]5(C)CC[C@@]4(C)[C@]3(C)CC[C@@H]12 was tested, and the growth was 54.6% (inactive).
In the case of CCCCCOc1ccc(C(=O)/C(Br)=C/C(=O)O)cc1, the growth is reported as 56.8% (inactive).
With CC(C)N1CCN(Cc2ccc3c(NNC(=O)c4ccccc4)nc4cc(F)ccc4n23)CC1 the growth was 6.58% (active).
N#Cc1cccc(NC(=O)c2oc3ccccc3c2-c2cnn(-c3ccccc3)c2)c1 was tested, and the growth was 84% [50 µM] (inactive).
Cc1cccc(N2CCN(CC(O)COc3ccc(Cl)cc3)CC2)c1 (configuration not stated) was tested, and the growth was 95.9% (inactive).
With CCOC(=O)c1c(C)nc2c(c1N)CC(=O)N2Cc1cc(F)cc(Cl)c1 the growth was 101% (inactive).
With C[C@@H]1CCC[C@H]1CC(N)C(=O)O (some centres not stated) the growth was 98.8% (inactive).
O=CC1(C2(C=O)c3ccccc3-c3ccccc32)c2ccccc2-c2ccccc21 was tested, and the growth was -67.1% (active).
With O=C1Nc2ccc(I)cc2C1=O the growth was 95.9% (inactive).
For CN1CCN(c2ccc(NC(=O)c3nc4ccc5[nH]ncc5c4c4c3CCCC4)cc2C(F)(F)F)CC1, the growth was 79.5% (inactive).
For CN(C)C1CCN(Cc2ccc(NC(=O)c3cncc(C#Cc4cnc(N)c5ncccc45)c3)cc2C(F)(F)F)CC1, the growth was -73.6% (active).
COc1ccc(C/C(C)=C(/c2ccc(OCCN3CCCCC3)cc2)c2ccc(OC(=O)NCc3ccccc3)cc2)cc1 was tested, and the growth was -92.3% (active).
For COc1ccccc1NC(=O)Cn1cc(CN2CCN(c3ccnc4cc(Cl)ccc34)CC2)nn1, the growth was 106% (inactive).
In the case of N=C(N)c1ccc(-c2ccc(-c3ccc(F)cc3)o2)o1, the growth is reported as -54.1% (active).
In the case of CN1C(=O)/C(=C/c2ccc(C(=O)Nc3ncc(Cc4ccc(Cl)cc4)s3)cc2)SC1=S, the growth is reported as 16.3% (inactive).
In the case of CCCCCC(=O)OCC(=O)O[C@@H]1C[C@]2(C(C)C)O[C@@]1(C)[C@@H]1CC[C@@H](C)[C@H]1[C@@H]2OC(=O)/C=C/c1ccccc1, the growth is reported as 69.1% (inactive).
CC(=O)N(N=Nc1ccccc1)c1cccc2ccccc12 was tested, and the growth was 90.9% (inactive).
In the case of COc1ccc(/C=C2\C(=O)N=C3N2NC(c2cc(Br)ccc2O)C=C(C)N3c2ccccc2)cc1 (configuration not stated), the growth is reported as 98.8% (inactive).
In the case of CC(C)(C)[Si](C)(C)O[C@H]1C(=O)C=CN2CC=C[C@@H]12, the growth is reported as 108% [100 µM] (inactive).
C=C1C(=O)O[C@H]2[C@H]1CC/C(COC(=O)CSCCSCC(=O)OC/C1=C/CC[C@@]3(C)O[C@H]3[C@H]3OC(=O)C(=C)[C@@H]3CC1)=C\CC[C@@]1(C)O[C@@H]21 was tested, and the growth was 3.06% (active).
With Brc1ccc2[nH]cc(-c3nonc3-c3c[nH]c4ccccc34)c2c1 the growth was 24.7% (inactive).
